Assay outcomes deposited in PubChem BioAssay by several laboratories.
A selection: hits, their analogues and other compounds. The true share with any hit is near 3.8%.
ADAM17 inh: ADAM17 inhibition, QFRET primary screen. AID 720648. 370,000 compounds, 0.83% hits. recombinant ADAM17, EDANS/DABCYL FRET peptide cleavage. P78536. inhibition, % at 6.95 µM;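 active = inhibition above the mean of compounds lying between control limits plus 3 SD, set per campaign, cut at about 8.5% in these data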;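 note: 0% = DMSO-only wells as the low control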
Target sequence (P78536 215-824 limits assumed): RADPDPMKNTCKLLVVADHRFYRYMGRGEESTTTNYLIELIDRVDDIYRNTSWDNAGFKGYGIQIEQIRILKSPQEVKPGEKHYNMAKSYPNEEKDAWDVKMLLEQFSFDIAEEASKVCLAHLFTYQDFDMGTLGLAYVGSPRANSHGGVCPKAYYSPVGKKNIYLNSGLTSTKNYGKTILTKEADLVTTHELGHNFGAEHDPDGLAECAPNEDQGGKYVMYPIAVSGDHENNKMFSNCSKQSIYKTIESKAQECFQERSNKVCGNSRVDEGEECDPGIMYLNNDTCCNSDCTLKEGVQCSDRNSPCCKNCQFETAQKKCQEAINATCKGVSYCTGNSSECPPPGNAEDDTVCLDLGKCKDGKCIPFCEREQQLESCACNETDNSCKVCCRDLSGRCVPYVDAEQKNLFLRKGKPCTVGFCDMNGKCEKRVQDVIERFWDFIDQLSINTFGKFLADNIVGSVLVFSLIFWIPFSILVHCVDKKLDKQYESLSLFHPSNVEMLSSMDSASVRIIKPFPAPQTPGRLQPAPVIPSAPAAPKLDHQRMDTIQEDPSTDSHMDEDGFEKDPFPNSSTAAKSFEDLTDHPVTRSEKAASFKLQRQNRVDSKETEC
rRNA inh HTS: inhibits bacterial ribosomal RNA function over humanized ribosomes | E. coli WT GFP vs humanized-ribosome RFP mutants, fluorescence, 24 h; active compounds read low; DMSO median 0, no signal -100 | GFP signal change (wild-type ribosome), % (no concentration beside the values) | 350,000 compounds, 1.6% hits | AID 720706;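 active = significant combined selectivity score with lowered wild-type GFP, culture density cut under 30%, mutant RFP and density less affected; inactive = any of these conditions unmet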
proKLK7 act: proKLK7 (human) activation, primary screen; P49862; purified proKLK7, EDANS-DABCYL substrate fluorescence; 100% is mature enzyme control, 0% vehicle; activation, % at 7 µM; 370,000 compounds, 0.9% hits;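 active = activation above the mean of all tested compounds plus 3 SD, computed per campaign excluding outliers beyond control limits, cut at about 13% in these data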
ADAM10 inh: inhibits human ADAM10; O14672; recombinant ADAM10, EDANS/DABCYL FRET peptide cleavage, 3 h; inhibition, % at 7 µM; 370,000 compounds, 0.62% hits;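 active = inhibition above a per-campaign cutoff equal to the mean of compounds falling between control-based bounds plus 3 SD, cut at about 20% in these data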;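 note: 0% = DMSO wells while the 100% control is not disclosed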
FGF22 binding: binders of recombinant human FGF22 by thermal shift; Q9HCT0; activity (Tm shift, normalised), % at 9.99 µM; SYPRO orange fluorescence; percent of sucrose octasulfate shift, DMSO zero; 340,000 compounds, 1.5% hits; AID 651658;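 active = mean Tm shift, scaled 0 neutral to 100 positive control, at about 1.3% or above, every replicate too, limit read from the data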
Numbers without * were called inactive; i = inactive; x = no result given.

SMILES | ADAM17 inh | rRNA inh HTS | proKLK7 act | ADAM10 inh | FGF22 binding
O=C(CSCc1ccccc1)NCCCN1CCOCC1 | 1 | 21 | 1 | 2 | 44*
C[C@H](CO)N1C[C@H](C)[C@@H](CN(C)C)OCCCC[C@H](C)Oc2ccc(NS(C)(=O)=O)cc2C1=O | x | 1 | x | x | x
COc1ccc(CNC(=O)C/C(C)=N/NC(=O)COc2ccc(C)cc2Br)cc1 | -2 | -8 | 0 | 1 | 43*
Oc1ccc2ccccc2c1CNc1ccccc1 | -16 | -13* | -3 | -58 | 1
CCOc1ccccc1N1C(=O)CC(Sc2n[nH]c(-c3ccccc3)n2)C1=O (stereo unspecified) | -1 | 4 | 1 | -6 | 44*
C[C@@H]1CCCCO[C@H](CN(C)Cc2ccc(C(=O)O)cc2)[C@H](C)CN([C@@H](C)CO)C(=O)c2cc(NC(=O)Nc3ccc4c(c3)OCO4)ccc2O1 | x | -1 | x | x | -1
Cc1ccc2nc(-c3cccs3)oc(=O)c2c1 | -3 | x | 0 | 2 | 43*
Cc1c(CCOC(=O)c2ccccc2)sc[n+]1CC(=O)c1ccc(Br)cc1 | x | -48* | x | x | x
O=C(NC1CCc2ccccc21)C1CCN(S(=O)(=O)c2ccc(Cl)cc2)CC1 (stereo unspecified) | 3 | x | 0 | -4 | x
CC1=CC(C)C2(CO)COC(c3cccnc3)C1C2C (stereo unspecified) | 0 | 8 | 0 | -1 | 43*
COc1ccccc1CNC(=O)CCN1C(=O)c2ccccc2C1=O | -5 | 5 | 0 | 2 | 0
O=C(C[C@H]1C[C@@H]2c3cc(NC(=O)NC4CCCC4)ccc3O[C@@H]2[C@H](CO)O1)NCc1ccccc1 | x | 3 | x | x | 0
COC(c1ccccc1)c1nnc(CCC(=O)N(C)C(C2CC2)C2CC2)o1 (stereo unspecified) | 0 | 5 | 0 | -1 | 44*
Cc1sc2ncnc(Sc3ccccc3C(=O)Nc3ccc(C#N)cc3)c2c1C | -6 | -23* | -1 | -11 | 0
CN(C)C(/C=C/Nc1ccc(O)cc1)=C(C#N)C#N | 0 | 6 | 0 | 0 | 44*
O=C(NCCCn1ccnc1)/C(=C/c1ccco1)NC(=O)c1ccco1 | -2 | x | 0 | -4 | 0
COC(=O)c1ccc(Cl)cc1NC(=O)/C=C/c1ccc(C)o1 | -3 | 2 | 0 | -1 | 44*
CCOc1ccc(NC(=O)C2=C(C)C(=O)OC23CCC(C)CC3)cc1 (stereo unspecified) | -1 | -16 | 0 | -8 | 0
CCN(C(=O)COC(=O)c1ccccc1O)c1nc2ccccc2s1 | 0 | 12 | 0 | 6 | 43*
Cc1ccccc1N1C(=O)C(Cc2ccc(F)cc2)S/C1=C(\C#N)C(N)=O (stereo unspecified) | -1 | -31* | 0 | 3 | 0
CC(C)C#Cc1ccc2c(c1)O[C@@H](CN(C)C(=O)C1CCCCC1)[C@H](C)CN([C@H](C)CO)S2(=O)=O | x | 2 | x | x | x
Cc1ccc(-n2nc(C(=O)NN)c(C)c(C#N)c2=O)cc1Cl | 3 | 1 | -2 | 4 | 0
Cn1nc(C(C)(C)C)cc1NC(=O)Nc1cc(Cl)cc(Cl)c1 | 1 | -20* | 0 | 5 | 0
CCC(=O)N1C[C@H](C)[C@@H](OC)CN(C)C(=O)c2ccc(NC(=O)Nc3ccc(Cl)cc3)cc2OC[C@H]1C | x | -1 | x | x | 0
C/C=C/c1ccc2c(c1)O[C@@H](CN(C)C(=O)C1CCC1)[C@@H](C)CN([C@@H](C)CO)S2(=O)=O | x | -3 | x | x | x
SMILES | ADAM17 inh | rRNA inh HTS | proKLK7 act | ADAM10 inh | FGF22 binding
Cc1ccc(NC(=O)CNc2cccc(S(=O)(=O)N3CCCC3)c2)cc1F | 4 | -7 | 0 | 4 | 0
S=C(Nc1ccc(Nc2ccccc2)cc1)Nc1ccccn1 | 8 | -32* | 0 | 11 | 43*
CCOc1ccc(C2NC(=O)Cc3cc(OC)c(OC)cc32)cc1 (stereo unspecified) | 1 | 6 | 0 | -1 | 0
COc1ccc(Cl)cc1NC(=O)C1CC(c2c(F)cccc2Cl)=NO1 (stereo unspecified) | 3 | -30* | 0 | 10 | 0
CS(=O)(=O)N(CC(=O)O)c1ccc(C23CC4CC(CC(C4)C2)C3)cc1 | 2 | -1 | 0 | 6 | 0
CC(=O)CC1c2cc(F)ccc2C=C(c2ccsc2)N1c1ccc(C#Cc2cncn2C)cc1 (stereo unspecified) | -68 | 2 | -16 | -172 | 1.8*
Fc1ccc(-c2nnc3ccccn23)cc1 | 0 | 4 | 0 | -2 | 43*
COc1ccc(-c2cc3ccccc3n2CC(O)CN2CCCCC2)cc1 (stereo unspecified) | -1 | -6 | -1 | -3 | 0
COc1ccc(CN(C)C[C@H]2OCCCC[C@H](C)Oc3ccc(NS(=O)(=O)c4cccs4)cc3C(=O)N([C@H](C)CO)C[C@H]2C)cc1 | x | 3 | x | x | 0
CCN(c1ccccc1)S(=O)(=O)c1cc2c(cc1C)N(C)CCO2 | 1 | -13 | 1 | -2 | 43*
CCC(CO)Oc1cc(NCc2cccc(Cl)c2)c2ncn(C(C)C)c2c1 (stereo unspecified) | x | -22* | x | x | x
O=C(C[C@@H]1CC[C@@H]2[C@H](COC[C@@H](O)CN2C(=O)c2ccncc2)O1)NC1CCC1 | x | 1 | x | x | 0
CC(Cc1ccccc1)NC(=S)CN1CCCC1=S (stereo unspecified) | -5 | -21* | 0 | 4 | 0
Cc1cccc(N/C(N)=N/c2nc(C)cc(=O)[nH]2)c1 | -2 | 10 | 0 | -2 | 43*
CCOC(=O)C1(CCCc2ccccc2)CCN(Cc2nccn2CC)CC1 | -1 | -21 | 0 | -3 | 43*
O=C(C[C@H]1CC[C@H](NC(=O)CN2CCOCC2)[C@@H](CO)O1)NC1CCCCC1 | x | 0 | x | x | 0
S=C(N/N=C/c1ccccc1Cl)Nc1ccccc1 | -4 | x | 0 | 10 | x
COC(=O)c1ccccc1S(=O)(=O)N1CCn2cccc2C1C (stereo unspecified) | -3 | 13 | 1 | 0 | 43*
O=C(COC(=O)Cc1ccc(Cl)cc1)NCCc1ccccc1 | -7 | -24* | 0 | -6 | 0
Cc1csc(Nc2ccccc2)[n+]1C | -2 | 1 | -1 | -2 | 0
CC(C)Cn1c(N)c(C(=O)COC(=O)c2ccc([N+](=O)[O-])o2)c(=O)n(C)c1=O | 2 | -14 | 0 | -1 | 43*
COC(=O)c1cc(Cl)c(NC(=O)/C=C/c2ccc(Cl)cc2Cl)cc1OC | -6 | x | 0 | -5 | x
O=C(CC1CC1)N1CC2(C1)[C@H](c1ccccc1)[C@H](CO)N2S(=O)(=O)Cc1ccccc1 | x | 2 | x | x | 1
Cc1c(NC(=O)COC(=O)C23CC4CC(CC(O)(C4)C2)C3)c(=O)n(-c2ccccc2)n1C | 0 | 10 | 0 | 1 | 44*
